Measured values as given in the supplement of paper PMC10849652.
The full data set covers some 7,900 targets. This sample favours those with a hit. About 0.6% of all pairs of compound and target were hits. Unmarked numbers belong to inactive results.

UniProt P50570, sequence (P50570 whole entry, looked up): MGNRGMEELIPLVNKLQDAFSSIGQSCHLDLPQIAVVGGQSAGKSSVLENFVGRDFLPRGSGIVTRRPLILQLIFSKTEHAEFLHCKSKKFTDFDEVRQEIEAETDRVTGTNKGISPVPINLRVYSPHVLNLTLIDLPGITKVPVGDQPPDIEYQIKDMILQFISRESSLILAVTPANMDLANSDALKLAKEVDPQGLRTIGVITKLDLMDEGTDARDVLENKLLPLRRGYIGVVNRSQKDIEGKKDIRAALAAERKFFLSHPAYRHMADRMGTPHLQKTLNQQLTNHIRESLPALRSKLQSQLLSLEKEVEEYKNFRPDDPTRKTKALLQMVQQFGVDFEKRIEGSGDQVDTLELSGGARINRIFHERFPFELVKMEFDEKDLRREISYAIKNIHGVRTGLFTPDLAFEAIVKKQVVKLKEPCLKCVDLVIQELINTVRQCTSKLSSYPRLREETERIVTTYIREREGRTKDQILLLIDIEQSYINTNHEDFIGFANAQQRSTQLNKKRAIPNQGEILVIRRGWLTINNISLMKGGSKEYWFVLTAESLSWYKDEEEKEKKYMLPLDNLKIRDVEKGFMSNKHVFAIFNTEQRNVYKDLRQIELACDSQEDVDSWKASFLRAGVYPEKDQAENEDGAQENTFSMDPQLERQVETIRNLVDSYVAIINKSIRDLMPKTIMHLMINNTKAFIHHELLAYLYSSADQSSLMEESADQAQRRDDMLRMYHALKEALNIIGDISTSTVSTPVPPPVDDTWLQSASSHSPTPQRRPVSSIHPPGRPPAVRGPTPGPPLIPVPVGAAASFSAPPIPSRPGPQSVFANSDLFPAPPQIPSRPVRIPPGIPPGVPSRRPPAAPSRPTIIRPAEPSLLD
UniProt Q13409, sequence (Q13409 whole entry, looked up): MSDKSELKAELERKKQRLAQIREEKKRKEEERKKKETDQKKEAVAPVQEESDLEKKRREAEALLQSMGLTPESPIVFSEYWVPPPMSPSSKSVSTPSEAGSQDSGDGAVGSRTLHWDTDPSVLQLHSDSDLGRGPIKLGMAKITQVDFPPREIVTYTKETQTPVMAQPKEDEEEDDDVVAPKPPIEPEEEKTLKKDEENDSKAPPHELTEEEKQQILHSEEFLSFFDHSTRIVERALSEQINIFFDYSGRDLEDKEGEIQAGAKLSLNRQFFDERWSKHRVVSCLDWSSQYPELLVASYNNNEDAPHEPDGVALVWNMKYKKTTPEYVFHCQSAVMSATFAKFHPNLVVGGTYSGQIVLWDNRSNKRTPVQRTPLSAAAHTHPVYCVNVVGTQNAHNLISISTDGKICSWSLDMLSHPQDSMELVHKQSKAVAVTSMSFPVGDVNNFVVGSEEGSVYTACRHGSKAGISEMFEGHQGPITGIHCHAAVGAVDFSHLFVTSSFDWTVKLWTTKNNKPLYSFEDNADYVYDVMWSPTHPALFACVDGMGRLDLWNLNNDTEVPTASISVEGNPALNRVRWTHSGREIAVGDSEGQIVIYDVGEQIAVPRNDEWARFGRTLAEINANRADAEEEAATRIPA
UniProt P23919, sequence (P23919 whole entry, looked up): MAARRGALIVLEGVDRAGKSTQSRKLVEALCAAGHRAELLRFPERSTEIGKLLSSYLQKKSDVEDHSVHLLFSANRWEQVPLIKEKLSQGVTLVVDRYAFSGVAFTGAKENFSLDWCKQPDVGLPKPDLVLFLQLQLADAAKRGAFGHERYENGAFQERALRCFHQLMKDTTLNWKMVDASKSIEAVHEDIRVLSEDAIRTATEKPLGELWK
UniProt O60573, sequence (O60573 whole entry, looked up): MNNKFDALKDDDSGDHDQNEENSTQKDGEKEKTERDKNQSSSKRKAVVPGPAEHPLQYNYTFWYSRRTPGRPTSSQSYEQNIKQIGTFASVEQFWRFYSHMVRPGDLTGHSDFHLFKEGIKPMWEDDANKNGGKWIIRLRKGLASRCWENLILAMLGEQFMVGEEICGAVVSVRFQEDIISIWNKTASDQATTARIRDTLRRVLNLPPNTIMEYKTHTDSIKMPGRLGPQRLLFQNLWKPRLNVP
UniProt P49366, sequence (P49366 whole entry, looked up): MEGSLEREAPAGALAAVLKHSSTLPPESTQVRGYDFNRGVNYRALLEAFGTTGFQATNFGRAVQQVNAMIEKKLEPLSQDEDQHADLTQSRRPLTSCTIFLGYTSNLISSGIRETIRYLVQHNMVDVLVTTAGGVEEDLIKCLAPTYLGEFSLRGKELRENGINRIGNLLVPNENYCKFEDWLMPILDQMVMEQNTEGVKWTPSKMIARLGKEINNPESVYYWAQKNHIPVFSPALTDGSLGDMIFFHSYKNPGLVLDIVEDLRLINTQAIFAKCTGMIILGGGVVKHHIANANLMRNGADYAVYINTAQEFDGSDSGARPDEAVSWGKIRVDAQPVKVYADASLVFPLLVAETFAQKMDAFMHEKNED
UniProt Q7L576, sequence (Q7L576 whole entry, looked up): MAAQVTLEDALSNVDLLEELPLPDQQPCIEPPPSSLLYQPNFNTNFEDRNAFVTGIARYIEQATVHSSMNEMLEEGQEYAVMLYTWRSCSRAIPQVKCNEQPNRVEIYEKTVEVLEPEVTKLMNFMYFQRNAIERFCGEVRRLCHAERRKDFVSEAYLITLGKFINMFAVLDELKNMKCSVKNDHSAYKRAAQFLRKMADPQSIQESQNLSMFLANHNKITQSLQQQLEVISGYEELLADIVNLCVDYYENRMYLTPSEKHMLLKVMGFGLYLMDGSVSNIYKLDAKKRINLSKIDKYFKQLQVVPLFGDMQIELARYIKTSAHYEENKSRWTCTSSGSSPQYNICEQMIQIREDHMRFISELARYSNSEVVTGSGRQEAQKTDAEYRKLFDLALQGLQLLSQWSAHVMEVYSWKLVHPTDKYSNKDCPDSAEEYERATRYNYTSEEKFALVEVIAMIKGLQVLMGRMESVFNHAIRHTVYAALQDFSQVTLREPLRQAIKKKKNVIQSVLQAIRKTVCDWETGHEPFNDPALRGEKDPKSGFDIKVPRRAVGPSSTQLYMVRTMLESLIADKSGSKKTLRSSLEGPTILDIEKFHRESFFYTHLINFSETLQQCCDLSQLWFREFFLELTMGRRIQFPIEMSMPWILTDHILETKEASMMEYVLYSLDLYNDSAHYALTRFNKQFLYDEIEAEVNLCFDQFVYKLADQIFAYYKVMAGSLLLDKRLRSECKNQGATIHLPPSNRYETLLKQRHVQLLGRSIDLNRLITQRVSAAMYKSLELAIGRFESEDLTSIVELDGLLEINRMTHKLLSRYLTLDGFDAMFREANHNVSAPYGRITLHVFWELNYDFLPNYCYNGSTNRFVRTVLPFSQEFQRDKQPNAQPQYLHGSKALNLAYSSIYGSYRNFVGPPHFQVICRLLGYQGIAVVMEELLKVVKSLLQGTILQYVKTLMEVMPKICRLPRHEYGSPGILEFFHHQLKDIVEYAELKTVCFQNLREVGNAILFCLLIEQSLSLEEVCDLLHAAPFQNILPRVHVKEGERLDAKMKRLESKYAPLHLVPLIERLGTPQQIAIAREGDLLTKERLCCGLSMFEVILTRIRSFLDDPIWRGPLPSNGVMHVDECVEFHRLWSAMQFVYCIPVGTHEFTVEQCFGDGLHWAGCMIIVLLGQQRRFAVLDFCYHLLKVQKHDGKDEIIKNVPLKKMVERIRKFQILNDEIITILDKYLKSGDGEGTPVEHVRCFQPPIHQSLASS
UniProt Q8N6R0, sequence (Q8N6R0 whole entry, looked up): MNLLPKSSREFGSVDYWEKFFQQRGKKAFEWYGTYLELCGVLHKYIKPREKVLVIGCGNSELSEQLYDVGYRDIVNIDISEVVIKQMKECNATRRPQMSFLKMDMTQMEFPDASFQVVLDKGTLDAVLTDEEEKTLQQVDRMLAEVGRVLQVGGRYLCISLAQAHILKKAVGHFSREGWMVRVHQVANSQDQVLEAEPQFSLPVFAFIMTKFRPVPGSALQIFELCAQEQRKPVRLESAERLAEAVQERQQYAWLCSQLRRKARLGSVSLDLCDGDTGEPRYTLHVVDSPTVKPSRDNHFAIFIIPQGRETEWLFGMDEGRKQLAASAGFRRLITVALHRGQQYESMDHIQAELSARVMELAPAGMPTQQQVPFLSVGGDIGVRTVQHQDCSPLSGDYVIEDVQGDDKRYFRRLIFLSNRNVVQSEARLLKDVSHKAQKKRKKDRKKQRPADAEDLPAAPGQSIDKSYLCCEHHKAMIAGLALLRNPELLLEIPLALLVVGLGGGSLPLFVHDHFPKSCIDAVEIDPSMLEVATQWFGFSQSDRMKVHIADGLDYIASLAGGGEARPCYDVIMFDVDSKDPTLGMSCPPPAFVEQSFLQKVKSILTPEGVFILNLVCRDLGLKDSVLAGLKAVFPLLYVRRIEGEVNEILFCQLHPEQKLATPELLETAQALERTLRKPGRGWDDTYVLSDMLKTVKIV
UniProt P41091, sequence (P41091 whole entry, looked up): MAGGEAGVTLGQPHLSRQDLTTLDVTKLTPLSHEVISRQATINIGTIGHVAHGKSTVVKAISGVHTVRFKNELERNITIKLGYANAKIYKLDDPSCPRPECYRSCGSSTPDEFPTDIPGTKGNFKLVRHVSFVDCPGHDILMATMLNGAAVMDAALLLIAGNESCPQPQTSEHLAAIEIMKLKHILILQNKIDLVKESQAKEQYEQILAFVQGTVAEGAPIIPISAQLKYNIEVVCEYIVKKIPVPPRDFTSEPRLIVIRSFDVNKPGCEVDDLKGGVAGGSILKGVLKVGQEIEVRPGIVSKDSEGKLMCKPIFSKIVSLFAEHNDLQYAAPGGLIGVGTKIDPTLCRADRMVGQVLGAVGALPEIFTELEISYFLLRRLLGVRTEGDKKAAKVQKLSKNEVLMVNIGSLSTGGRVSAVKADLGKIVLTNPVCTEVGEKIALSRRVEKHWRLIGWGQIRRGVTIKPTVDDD
UniProt O75822, sequence (O75822 whole entry, looked up): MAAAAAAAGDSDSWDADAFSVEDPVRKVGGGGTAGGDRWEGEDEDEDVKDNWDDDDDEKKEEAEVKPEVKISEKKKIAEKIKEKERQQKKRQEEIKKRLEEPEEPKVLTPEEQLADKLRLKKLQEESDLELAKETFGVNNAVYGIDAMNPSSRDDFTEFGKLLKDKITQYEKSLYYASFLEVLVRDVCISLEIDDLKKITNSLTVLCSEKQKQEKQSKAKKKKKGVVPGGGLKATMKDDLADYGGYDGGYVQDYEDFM

These targets were tested with c1cn2cc(-c3ccc4cn[nH]c4c3)nc(Nc3ccc(N4CCOCC4)cc3)c2n1 [entospletinib] (assay: log2 fold change, soluble protein after heating vs DMSO (PISA); higher = thermal stabilisation; K562 cells, 10 uM, 30 min; active = over 0.2 and 3.5 SD of the protein, either way, in both replicates (recomputed)).
Outline: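 Thermal stability values are relative to control samples and come from duplicates. They are expressed as log2 fold changes. For measurement, K562 cells (2×10^6 cells/mL) received 10 μM compound for 30 min, and aliquots were heated for 3 min over 48°C-58°C, pooled, and extracted at 4°C in PBS with 0.5% NP-40. Soluble protein, the supernatant after 21,000xg for 90 min, was quantified by TMTpro 16plex LC-MS/MS with equalised channel sums.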
CTSZ (UniProt Q9UBR2) showed a log2 fold change of 0.13.
EGLN1 (UniProt Q9GZT9) gave a log2 fold change of 0.
For FAM118B (UniProt Q9BPY3), the log2 fold change was -0.011.
For EIF3J (UniProt O75822), the log2 fold change was -0.005.
For CTSL (UniProt P07711), the log2 fold change was 0.091.
In the case of DYNC1I2 isoform 2 (UniProt Q13409), the log2 fold change is reported as 0.082.
With DTYMK (UniProt P23919) the log2 fold change was 0.013.
In the case of DNM2 isoform 4 (UniProt P50570), the log2 fold change is reported as -0.257.
DHRS3 (UniProt O75911) showed a log2 fold change of -0.041.
With DFFB (UniProt O76075) the log2 fold change was -0.024.
Target CYFIP1 (UniProt Q7L576) has a log2 fold change of -0.018.
EEF2K (UniProt O00418) gave a log2 fold change of 0.09.
Target DOHH (UniProt Q9BU89) has a log2 fold change of 0.1.
EEF1G isoform 2 (UniProt P26641) gave a log2 fold change of -0.012.
DHRS7B (UniProt Q6IAN0) gave a log2 fold change of 0.134.
Target DDX27 (UniProt Q96GQ7) has a log2 fold change of -0.035.
In the case of DPP8 (UniProt Q6V1X1), the log2 fold change is reported as -0.377 (active).
With EBNA1BP2 (UniProt Q99848) the log2 fold change was 0.031.
DNTTIP2 (UniProt Q5QJE6) showed a log2 fold change of 0.108.
EDC4 (UniProt Q6P2E9) gave a log2 fold change of 0.044.
Target DSN1 (UniProt Q9H410) has a log2 fold change of -0.044.
For DERPC (UniProt P0CG12), the log2 fold change was 0.125.
EIF4E2 (UniProt O60573) showed a log2 fold change of -0.107.
DHPS (UniProt P49366) was tested, and the log2 fold change was -0.003.
Work on CTSH (UniProt P09668) yielded a log2 fold change of -0.021.
EED, A0A5F9ZI63 showed a log2 fold change of 0.037.
DNM2 (UniProt P50570) was tested, and the log2 fold change was -0.017.
Target DDB1 (UniProt Q16531) has a log2 fold change of 0.001.
With DHX36 (UniProt Q9H2U1) the log2 fold change was 0.016.
DAG1 (UniProt Q14118) was tested, and the log2 fold change was 0.003.
EIF2S3 (UniProt P41091) gave a log2 fold change of -0.051.
DYNC1I2 isoform 5 (UniProt Q13409) was tested, and the log2 fold change was 0.038.
Work on DPYSL2 (UniProt Q16555) yielded a log2 fold change of -0.015.
In the case of EMD (UniProt P50402), the log2 fold change is reported as 0.102.
For EEF1AKNMT (UniProt Q8N6R0), the log2 fold change was 0.059.
